# Measurements as given in PubChem BioAssay (NCATS).
# Results filed as inconclusive are left out. Calls of active or inactive are those of the source. Calls follow the shape of the dose curve; as a rule, active = well fitted curve in the direction sought with a large enough effect; inconclusive = small, poorly fitted or top-dose-only effect, or another doubt; inactive = no such curve, though single readings can be large; an effect the other way counts as inactive or inconclusive.
# Columns and labels:
# [1] = Confirmatory screen GU Rhodamine qHTS for Zika virus inhibitors qHTS (AID 1347157); conditions: purified enzyme assay, Rhodamine110 substrate fluorescence, 15 min; series mostly up to 114 µM; also: nearly all actives have a fitted effect of over 70% in size; also: potency is read from the fitted curve at half-maximal effect
# How it was run: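 Enzyme 25 nM in Tris-HCl pH 8.0 + 0.01% Tween 20; compounds up to 114 microM, 15 min RT dark; + Rhod110 substrate 1.5 microM; read t0 and 15 min; delta fluorescence → % inhibition → 4-parameter Hill fit.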
# [2] = test system: Zika virus NS2B-NS3 protease (unlinked complex); assay: Primary screen GU Rhodamine qHTS for Zika virus inhibitors: Unlinked NS2B-NS3 protease assay (AID 1347159); conditions: Recombinant ZIKV NS2B-NS3 protease, Rhodamine110 substrate fluorescence; series mostly up to 107 µM; also: nearly all actives have a fitted effect of over 60% in size; also: potency is read from the fitted curve at half-maximal effect
# How it was run: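 A qHTS format was used, with compound concentrations ranging up to 114 microM. Each compound was preincubated with 25 nM NS2B-NS3 protease, and the substrate was then added at 1.5 microM. Curves were fitted with a 4-parameter Hill model.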
# [3] = test system: Zika virus NS2B-NS3 protease (linked construct); assay: Primary screen NINDS Rhodamine qHTS for Zika virus inhibitors (AID 1347160); conditions: purified NS2B-NS3 protease, Rhodamine110 substrate fluorescence; series mostly up to 57.1 µM; also: nearly all actives have a fitted effect of over 55% in size; also: potency is read from the fitted curve at half-maximal effect
# How it was run: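 Kinetic fluorescence (Ex 480 nm, Em 540 nm) over 15 min with 1.5 microM Rhodamine110 peptide and 25 nM linked protease.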
# [4] = test system: Zika virus NS2B-NS3 protease (linked); assay: 384 well plate NINDS AMC confirmatory qHTS for Zika virus inhibitors (AID 1347163); conditions: Recombinant NS2B-NS3 protease, Ac-VKTGKR-AMC fluorescence; series mostly up to 100 µM; also: nearly all actives have a fitted effect of over 50% in size; also: potency is read from the fitted curve at half-maximal effect
# How it was run: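 Linked NS2B-NS3 protease (final 5 nM, 30 nM or 60 nM) was preincubated with compounds (final up to 1 mM) for ~15 minutes. Ac-VKTGKR-AMC substrate (final 30 microM) then reacted for 25 minutes at room temperature in the dark. Fluorescence (ex 355/em 460 nm) was normalized to no-enzyme and no-inhibitor controls.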
# [5] = test system: Zika virus NS2B-NS3 protease (linked construct); assay: 384 well plate NINDS Rhodamine confirmatory qHTS for Zika virus inhibitors (AID 1347164); conditions: rhodamine-110 peptide substrate fluorescence; series mostly up to 100 µM;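 also: fluorescence from protease cleavage of Ac-LKRR-rhodamine 110 substrate; nearly all actives have a fitted effect of over 65% in size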; also: potency is read from the fitted curve at half-maximal effect
# How it was run: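 Enzyme (final 5/30/60 nM) + cpd (DMSO), ~15 min; add Ac-LKRR-Rd 10 microM final; 25 min RT, dark; FI ex 485/em 538; normalized to no-enzyme, no-inhibitor ctrls; aprotinin intraplate ctrl.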
# [6] = Vero cells viability qHTS for Zika virus inhibitors (AID 1347167); conditions: cytotoxicity counter-screen (Zika); series mostly up to 45.9 µM
# How it was run: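 Counter-screen for cytotoxicity of hits from NS2B-NS3 protease qHTS. Overnight-attached cells (2.5 x 10^5 cells/mL, DMEM/4% FBS) were dosed in titration, incubated 24 to 48 hours, then assayed by CellTiter Glo.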
# [7] = Tertiary RLuc qRT-PCR qHTS assay for Zika virus inhibitors (AID 1347169); conditions: infected Vero cells, reporter luminescence, 48-72 h; series mostly up to 45.9 µM; also: nearly all actives have a fitted effect of over 55% in size; also: potency is read from the fitted curve at half-maximal effect
# How it was run: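 Vero, 1,000 cells/well, o/n 37 C; cpd pinned in DMSO; ZIKV-RLuc Cambodian, MOI 1-2, 48-72 h 37 C; live-cell RLuc substrate, lum read at 1-1.5 h.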
# [8] = test system: Zika virus NS2B-NS3 protease; assay: Primary screen GU AMC qHTS for Zika virus inhibitors (AID 1347154); conditions: Zika NS2B-NS3 unlinked protease, AMC fluorogenic substrate; series mostly up to 54.1 µM; also: nearly all actives have a fitted effect of over 70% in size
# How it was run: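 Unlinked Zika NS2B hydrophilic domain/NS3 protease domain noncovalent complex (25 nM final) in 10 mM Tris-HCl pH 8.0, 0.01% Tween 20, with AMC peptide substrate. Fluorescence (ex 340, em 450 nm) change over 15 min, room temperature; percent inhibition fitted to 4-parameter Hill equation.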
# [9] = ZIKV-mCherry secondary qHTS for Zika virus inhibitors (AID 1347158); conditions: Vero cells, ZIKV-mCherry infection imaging, 48-72 h; series mostly up to 49.2 µM; also: top concentration of the series differs between compounds
# How it was run: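 Vero cells (5,000/well) were given compound, then infected with ZIKV-mCherry at MOI 1 for 48–72 h at 37 °C. After PFA fixation and Hoechst staining, imaging gave percent mCherry-positive cells. The positivity threshold was RFU above 450, 3 SD over negative controls.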
compound,measurement,setting,value
O=C(Nc1ccc(-c2ccc(Cl)c(Cl)c2)cc1)C1=C(O)c2ccccc2S(=O)(=O)N1,Potency,[1],2.48 µM (active)
same,Potency,[2],2.82 µM (active)
same,Potency,[3],3.98 µM (active)
same,Potency,[4],inactive
same,Potency,[5],44.7 µM (active)
same,outcome,[6],inactive
same,Potency,[7],26.2 µM (active)
COc1cc(C[C@H]2C(=O)OC[C@@H]2Cc2ccc(OC)c(OC)c2)ccc1O,Potency,[8],inactive
same,Potency,[2],inactive
same,Potency,[3],inactive
NC(=O)C[C@@H](N)C(=O)O,Potency,[8],inactive
Oc1cccc(-c2c3nc(c(-c4cccc(O)c4)c4ccc([nH]4)c(-c4cccc(O)c4)c4nc(c(-c5cccc(O)c5)c5ccc2[nH]5)CC4)C=C3)c1,Potency,[1],22.4 µM (active)
same,Potency,[9],inactive
same,Potency,[4],3.16 µM (active)
O=C(O)c1cc(N(Cc2ccc(C3CCCCC3)cc2)C(=O)c2ccc(Oc3ccccc3)cc2)ccc1O,Potency,[1],1.75 µM (active)
same,Potency,[2],1.26 µM (active)
same,Potency,[3],2.82 µM (active)
same,Potency,[4],1.41 µM (active)
same,Potency,[5],inactive
same,outcome,[6],inactive
C=C1/C(=C/C=C2\CCC[C@]3(C)[C@@H]([C@H](C)/C=C/[C@@H](C)C(C)C)CC[C@@H]23)C[C@@H](O)C[C@@H]1O,Potency,[1],49.4 µM (active)
same,Potency,[2],31.6 µM (active)
same,Potency,[3],inactive
same,Potency,[7],3.3 µM (active)
CN(C)CCCn1cc(C2=C(c3c[nH]c4ccccc34)C(=O)NC2=O)c2ccccc21,Potency,[8],inactive
same,Potency,[2],inactive
same,Potency,[3],inactive
C[C@H]1CO[C@@H]2Cn3cc(C(=O)NCc4ccc(F)cc4F)c(=O)c(O)c3C(=O)N12,Potency,[1],inactive
same,Potency,[2],35.5 µM (active)
same,Potency,[3],inactive
same,Potency,[7],inactive
CC(O)(C(=O)O)C1CCC2(C)C1CCC1(C)C2CCC2C3(C)CCC(O)C(C)(COC4OC(CO)C(O)C(O)C4O)C3CCC21C (centres undefined),Potency,[1],13.1 µM (active)
same,Potency,[2],7.94 µM (active)
same,Potency,[4],39.8 µM (active)
same,Potency,[5],12.6 µM (active)
same,outcome,[6],inactive
same,Potency,[7],inactive
O=C(Nc1cc(C(F)(F)F)cc(C(F)(F)F)c1)c1cnc(Cl)nc1C(F)(F)F,Potency,[1],24.8 µM (active)
same,Potency,[2],15.8 µM (active)
same,Potency,[3],inactive
COc1cc(C(=O)O)ccc1NC(=O)C1NC(CC(C)(C)C)C(C#N)(c2ccc(Cl)cc2F)C1c1cccc(Cl)c1F (centres undefined),Potency,[1],4.41 µM (active)
same,Potency,[2],2.51 µM (active)
same,Potency,[7],9.3 µM (active)
COc1ccc2cc(-c3cc(-c4cc(Cl)cc(Cl)c4)nn3C(C)c3ccc(C(=O)NCCC(=O)O)cc3)ccc2c1 (centres undefined),Potency,[1],5.55 µM (active)
same,Potency,[2],2.24 µM (active)
same,Potency,[3],inactive
same,Potency,[7],inactive
CC#C[C@@H](CC(=O)O)c1ccc(OCc2ccc(CN3CCC4(C=Cc5ccccc54)CC3)s2)cc1,Potency,[1],2.78 µM (active)
same,Potency,[9],inactive
same,Potency,[2],3.16 µM (active)
same,Potency,[3],5.62 µM (active)
same,Potency,[4],5.01 µM (active)
same,outcome,[6],inactive
O=C(O)c1ccc(N2C(=O)/C(=C/c3ccc(-c4ccc([N+](=O)[O-])cc4)o3)C=C2c2ccccc2)cc1,Potency,[1],1.56 µM (active)
same,Potency,[9],inactive
same,Potency,[3],1.78 µM (active)
same,Potency,[4],22.4 µM (active)
same,Potency,[5],inactive
same,outcome,[6],inactive
CCCCCCCOc1cc2c(cc1/C(C)=C/c1ccc(C(=O)O)cc1)C(C)(C)CCS2(=O)=O,Potency,[1],1.97 µM (active)
same,Potency,[2],1.78 µM (active)
same,Potency,[3],2.51 µM (active)
same,outcome,[6],inactive
same,Potency,[7],2.94 µM (active)
COc1ccc2nccc(C(=O)CC[C@@H]3CCN(CC#Cc4cc(F)cc(F)c4F)C[C@@H]3C(=O)O)c2c1,Potency,[1],39.3 µM (active)
same,Potency,[2],25.1 µM (active)
same,Potency,[3],inactive
same,Potency,[7],inactive
CC1=C(C(=O)OC2CCCCC2)C(c2ccc([N+](=O)[O-])cc2)C2=C(CC(C)(C)CC2=O)N1 (centres undefined),Potency,[1],inactive
same,Potency,[2],inactive
same,Potency,[3],31.6 µM (active)
same,Potency,[7],inactive
O=C(O)c1cccc(-c2ccc(-c3cn(C(=O)N4CCCCC4Cc4ccccc4)nn3)cc2)c1 (centres undefined),Potency,[1],4.41 µM (active)
same,Potency,[2],3.98 µM (active)
same,Potency,[3],3.98 µM (active)
same,Potency,[4],inactive
same,Potency,[5],inactive
same,outcome,[6],inactive
same,Potency,[7],2.62 µM (active)
O=S(=O)(c1ccccc1)N(CC(F)(F)F)c1ccc(C(O)(C(F)(F)F)C(F)(F)F)cc1,Potency,[8],inactive
same,Potency,[3],inactive
CCc1ccccc1OC[C@@H](O)CN[C@H]1CCCc2ccccc21,Potency,[8],inactive
same,Potency,[2],inactive
same,Potency,[3],inactive
Cc1nc2ccc(CN(C)c3ccc(C(=O)NC(CCC(=O)O)C(=O)O)s3)cc2c(=O)[nH]1 (centres undefined),Potency,[2],inactive
Cc1cc(OCCCS(C)(=O)=O)cc(C)c1-c1cccc(COc2ccc3c(c2)OCC3CC(=O)O)c1 (centres undefined),Potency,[1],8.79 µM (active)
same,Potency,[2],12.6 µM (active)
same,Potency,[3],inactive
O=C(O)c1ccc(S(=O)(=O)N(Cc2ccc(OC(F)(F)F)cc2)c2ncc(C(F)(F)F)cc2Cl)cc1,Potency,[1],3.93 µM (active)
same,Potency,[2],4.47 µM (active)
same,Potency,[3],4.47 µM (active)
same,Potency,[4],2.51 µM (active)
same,outcome,[6],inactive
same,Potency,[7],18.6 µM (active)
